Active and inactive are the calls of the source. Unless noted, the rule behind the calls is not given here.
How the values were obtained:
[1] = test system: Wnt5a (protein binding on small-molecule microarray); assay: small molecules binding Wnt5a protein – biophysical, small-molecule microarray, 635/667 nm fluorescence, primary screen (AID 1142); conditions: 635 nm fluorescence, higher = more signal;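 note: fluorescence read at 667 nm with signal to noise per printed feature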
[2] = ATP-based viability of Huh7 replicon cells – cell-based, CellTiter-Glo luminescence, basal, 48 h, cytotoxicity control for HCV replication inhibitor project, primary screen (AID 1143); conditions: higher = more signal, called active from +8 up or from −8 down;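 note: Huh7 hepatoma cells carrying a hepatitis C replication reporter with no stimulus; test concentration not given here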
[3] = Pseudomonas biofilm growth suppression – PAO1 strain, BacTiter-Glo luminescence, LB-PBS, primary screen (AID 1144); conditions: P. aeruginosa PAO1 biofilm, 12 h, higher = more signal
[4] = basal CRE-LacZ reporter activity in PC12 – cell-based, unstimulated, primary screen (AID 1145); conditions: no forskolin, luminescence, 4.5 h, higher = more signal, called active from +8 up or from −8 down
[5] = forskolin-driven CRE-LacZ activity in PC12 – cell-based, CRE-LacZ reporter, forskolin-stimulated, primary screen (AID 1146); conditions: luminescence, 4.5 h, higher = more signal, called active from +8 up or from −8 down;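 note: PC12 cells with 6xCRE LacZ reporter stimulated by forskolin 10 µM; beta-galactosidase reporter signal reflecting CREB driven transcription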
[6] = molecular target: Streptavidin (Streptomyces avidinii) (UniProt P22629); assay: compounds binding control protein streptavidin – biophysical, small-molecule microarray, 635/667 nm fluorescence, artefact control for SMM compound annotation, primary screen (AID 1147); conditions: higher = more signal;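 note: signal reflects streptavidin binding to arrayed compounds as a control protein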
[7] = probe aInhba binding on compound microarray – biochemical, small-molecule microarray, 635/667 nm fluorescence, primary screen (AID 1148); conditions: higher = more signal;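 note: score merges 667nm spot fluorescence with signal-to-noise for antibody binding to printed compounds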
Torsin-1A (Homo sapiens) [8] = molecular target: Torsin-1A (Homo sapiens) (UniProt O14656); assay: TOR1A wild-type binding on microarray – cell lysate, small-molecule microarray, lysate, 635/667 nm, primary screen (AID 1149); conditions: COS7 hTOR1A-WT lysate, 635 nm fluorescence, higher = more signal
Torsin-1A (Homo sapiens) [9] = molecular target: Torsin-1A (Homo sapiens) (UniProt O14656); assay: torsin A mutant lysate binding on microarrays – cell lysate, small-molecule microarray, COS7 lysate, 635/667 nm fluorescence, primary screen (AID 1150); conditions: COS7 hTOR1A mutant lysate, 635 nm fluorescence, higher = more signal;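 note: score pools 667 nm emission and signal to noise measuring lysate protein binding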
[10] = test system: Sonic hedgehog protein (Shh); assay: Sonic hedgehog microarray binding compounds – biochemical, small-molecule microarray, 635/667 nm fluorescence, primary screen (AID 1151); conditions: 635 nm fluorescence, higher = more signal;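 note: Shh protein binding to compounds spotted on small-molecule microarray slides; score combines spot fluorescence intensity with signal-to-noise across triplicate slides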

Sequence of Streptavidin (Streptomyces avidinii) (P22629 whole entry, looked up): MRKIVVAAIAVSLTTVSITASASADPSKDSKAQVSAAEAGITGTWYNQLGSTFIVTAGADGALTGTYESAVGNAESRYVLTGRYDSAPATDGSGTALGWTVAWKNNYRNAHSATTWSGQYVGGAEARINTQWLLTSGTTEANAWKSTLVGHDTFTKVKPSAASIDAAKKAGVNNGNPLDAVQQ
Sequence of Torsin-1A (Homo sapiens) (O14656 whole entry, looked up): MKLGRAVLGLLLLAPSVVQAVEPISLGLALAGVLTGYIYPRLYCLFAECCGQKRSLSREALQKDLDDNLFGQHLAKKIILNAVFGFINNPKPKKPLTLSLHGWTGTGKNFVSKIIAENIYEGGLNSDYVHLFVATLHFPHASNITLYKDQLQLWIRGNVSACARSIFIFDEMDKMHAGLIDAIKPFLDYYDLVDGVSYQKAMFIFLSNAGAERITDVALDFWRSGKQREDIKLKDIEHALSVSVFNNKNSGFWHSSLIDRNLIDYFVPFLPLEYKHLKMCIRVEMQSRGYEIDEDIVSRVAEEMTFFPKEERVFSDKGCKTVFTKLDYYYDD

SMILES | composite z-score [1] | z-score [2] | z-score [3] | z-score [4] | z-score [5] | composite z-score [6] | composite z-score [7] | composite z-score (Torsin-1A (Homo sapiens) [8]) | composite z-score (Torsin-1A (Homo sapiens) [9]) | composite z-score [10]
COCCCNC(=O)[C@@]1(Cc2ccccc2I)c2ccccc2C(=O)N(C2CCCCC2)[C@H]1c1ccc(CO)cc1 | 0.665 | -4.51 (inactive) | -1.54 (inactive) | 0.468 (inactive) | -0.175 (inactive) | -0.0972 | 0.115 | -0.0751 | 0.646 | 1.04
C=CC[C@]12N=C(c3ccc(OCCCO)cc3)O[C@H]1c1ccccc1N(CCC)C2=O | 0.587 | -3.39 (inactive) | 0.552 (inactive) | 0.866 (inactive) | -0.743 (inactive) | -0.256 | 0.562 | 0.234 | 0.397 | 1.61
[N-]=[N+]=Nc1ccccc1C[C@]1(C(=O)N2CCCCC2)N=C(c2ccc(OCCCO)cc2)O[C@H]1c1ccccc1 | 0.982 | -4.56 (inactive) | 0.0619 (inactive) | -0.506 (inactive) | -0.0671 (inactive) | 1.15 | 0.696 | 0.351 | 0.402 | 1.05
C=CCC(OC(C)=O)[C@@H]1[C@@H](N(Cc2ccc(-c3ccccc3)cc2)C(=O)Cc2ccc(OC)cc2)c2cc(OCCCO)ccc2N1C(=O)c1ccc2ccccc2c1 (stereo not given in full) | -0.0966 | -1.35 (inactive) | 0.832 (inactive) | 1.37 (inactive) | 0.385 (inactive) | 1.14 | -0.153 | -0.137 | -0.451 | 0.234
C=CC[C@]1(C(=O)NCC(O)CO)N=C(c2ccc(OCCCO)cc2)O[C@H]1c1ccccc1CN=[N+]=[N-] (stereo not given in full) | 0.176 | -0.627 (inactive) | 0.381 (inactive) | 0.652 (inactive) | -0.163 (inactive) | 0.184 | 0.249 | 0.598 | 2.58 | -0.803
CCN1C(=O)C2CC(=O)C3C(CN(S(=O)(=O)c4ccc(C)cc4)C3c3ccc(C)cc3)C2C1=O (stereo not given) | 0.235 | -1.49 (inactive) | 1.03 (inactive) | -0.676 (inactive) | -0.202 (inactive) | 0.851 | -0.0471 | 0.364 | 0.915 | 0.184
CN(C)CCCCCCNC(=O)[C@@H]1C[C@@H]2C(=O)N[C@@H](CCCC[N+](C)(C)C)C(=O)N2[C@@H]1c1cccc(OCCO)c1 | 0.144 | -0.966 (inactive) | -0.217 (inactive) | -0.805 (inactive) | -0.416 (inactive) | -0.3 | 0.0569 | 0.327 | -0.284 | -0.371
CC(C)Cc1ccc(CN2CC[C@@H](NC(=O)c3ccccc3)C2)cc1 | -0.36 | -2.65 (inactive) | 0.241 (inactive) | 3.31 (inactive) | 0.603 (inactive) | -0.238 | -0.157 | 0.205 | 0.134 | -0.0199
[N-]=[N+]=Nc1ccccc1C[C@@]1(C(=O)NCC(O)CO)N=C(c2ccc(OCCCO)cc2)O[C@@H]1c1ccccc1N=[N+]=[N-] (stereo not given in full) | 1.28 | -4.99 (inactive) | -0.0717 (inactive) | 0.825 (inactive) | -1.42 (inactive) | 1.23 | -0.0504 | 1.53 | 0.0816 | -0.59
O=C1O[C@H](c2ccccc2)[C@H](c2ccccc2)N2[C@H]1[C@@H](C(=O)Nc1nc3ccccc3s1)[C@]1(C(=O)Nc3ccccc31)[C@H]2c1ccccc1OCCO | -0.023 | -4.68 (inactive) | -0.804 (inactive) | 0.272 (inactive) | 0.519 (inactive) | 1.25 | 0.161 | 0.869 | 1.11 | 0.465
C=CCNC(=O)[C@@H]1[C@H]2C(=O)O[C@H](c3ccccc3)[C@H](c3ccccc3)N2[C@H](c2ccc(O)cc2)[C@@]12C(=O)Nc1ccc(C#CC3=CCCCC3)cc12 | 0.779 | -4.01 (inactive) | -0.909 (inactive) | 0.119 (inactive) | -0.679 (inactive) | 1.72 | 1.05 | 0.857 | 0.975 | 2.03
